The record followed here is PubChem BioAssay (NCI).

Structures are written as SMILES. About 79,000 compounds went through this panel and 15% of them were active in at least one assay; those are over-represented in the sample as a whole. A number with no mark means an inactive call. The source made the active and inactive calls. Rule as the data show it: active = growth inhibition above about 70%; inactive = the rest.

Assay [1] can be described thus: NCI Yeast Anticancer Drug Screen. Data for the rad50 strain (AID 155).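 Also: 0% = growth of vehicle-only cultures of the same strain.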 As to conditions: S. cerevisiae rad50 strain growth inhibition, active compounds read high. An outline of the steps:
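Inhibition values express reduced yeast growth in compound-treated cultures relative to vehicle-treated controls.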

Assay [2] can be described thus: NCI Yeast Anticancer Drug Screen. Data for the mec2-1 strain (AID 157). As to conditions: S. cerevisiae mec2-1 strain, active compounds read high. The method in brief:
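Compounds were applied to mec2-1 yeast cells. Their growth was then compared with that of vehicle-treated cultures to give growth inhibition.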

Assay [3] can be described thus: NCI Yeast Anticancer Drug Screen. Data for the sgs1 mgt1 strain (AID 161).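 Also: 0% = growth of cultures given vehicle only.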 As to conditions: S. cerevisiae sgs1 mgt1 strain, active compounds read high. The method in brief: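 Yeast cells carrying a defined DNA-repair defect were exposed to test compounds. Growth inhibition was measured relative to vehicle-treated controls.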
Assay [4] can be described thus: NCI Yeast Anticancer Drug Screen. Data for the cln2 rad14 strain (AID 165).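 Also: 0% = growth equal to vehicle treated cultures.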 As to conditions: S. cerevisiae cln2 rad14 strain, active compounds read high. An outline of the steps: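 Strain: cln2 rad14 yeast, altered in cell cycle control and DNA damage repair. Read-out: growth inhibition vs vehicle.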
Assay [5] is described as follows: NCI Yeast Anticancer Drug Screen. Data for the bub3 strain (AID 167). As to conditions: S. cerevisiae bub3 mutant strain, active compounds read high. The method in brief: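 Steps: expose the mutant yeast strain to compound; grow alongside vehicle-treated cultures; measure growth; express inhibition against the vehicle cultures.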
Assay [6] can be described thus: NCI Yeast Anticancer Drug Screen. Data for the mlh1 rad18 strain (AID 175). As to conditions: S. cerevisiae mlh1 rad18 strain growth inhibition, active compounds read high. An outline of the steps:
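A repair-deficient yeast strain is exposed to test compound, and growth is scored relative to vehicle-treated controls.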

Where [7] appears, read: at 5.0 µM (retest, dose inferred, filed as 0.5).
Where [8] appears, read: at 50.0 µM (retest, dose inferred, filed as 5.0).

As to `C=CC(=O)c1ccc2c(c1)OCCOCCOCCOCCOCCO2`, the growth inhibition in assay [1] (setting [7]) is -18%; in assay [1] (setting [8]), 64%; in assay [1] (at 50.0 µM) it was 77.8% (active); in assay [2] (setting [7]), 4%; in assay [2] (setting [8]) it was 50%; in assay [2] (at 50.0 µM), 54.5%. Besides, the growth inhibition in assay [3] (setting [7]) was -13%; in assay [3] (setting [8]), 40%; in assay [3] (at 50.0 µM), 62.8%; in assay [4] (setting [7]), 20%; in assay [4] (setting [8]), 42%; in assay [4] (at 50.0 µM), 4.4%. Further, the growth inhibition is -4% in assay [5] (setting [7]); 78% (active) in assay [5] (setting [8]); 78% (active) in assay [5] (at 50.0 µM); 0% in assay [6] (setting [7]); 86% (active) in assay [6] (setting [8]); 59.4% in assay [6] (at 50.0 µM).

`CC(C)CC(CC(C)C)NCC(C)OC(=O)C(c1ccccc1)c1ccccc1` (configuration not stated): the growth inhibition in assay [1] (setting [7]) was -1%; in assay [1] (setting [8]) it was 94% (active); in assay [1] (at 50.0 µM), 29.2%; in assay [2] (setting [7]), -8%; in assay [2] (setting [8]), 78% (active); in assay [2] (at 50.0 µM) it was 50.3%. Also, the growth inhibition is -3% in assay [3] (setting [7]); 97% (active) in assay [3] (setting [8]); 84.8% (active) in assay [3] (at 50.0 µM); -3% in assay [4] (setting [7]); 73% (active) in assay [4] (setting [8]); 20.9% in assay [4] (at 50.0 µM). Also, the growth inhibition is -9% in assay [5] (setting [7]); 93% (active) in assay [5] (setting [8]); 68.2% in assay [5] (at 50.0 µM); 18% in assay [6] (setting [7]); 96% (active) in assay [6] (setting [8]); 95.2% (active) in assay [6] (at 50.0 µM).

With `CC1SC2(C(=O)Nc3ccc([N+](=O)[O-])cc32)N(c2ccc(Cl)cc2)C1=O` (configuration not stated), the growth inhibition in assay [1] (setting [7]) was 7%; in assay [1] (setting [8]), 97% (active); in assay [1] (at 50.0 µM), 95.6% (active); in assay [2] (setting [7]), -2%; in assay [2] (setting [8]) it was 97% (active); in assay [2] (at 50.0 µM), 95.7% (active). Also, the growth inhibition was -1% in assay [3] (setting [7]); 98% (active) in assay [3] (setting [8]); 79.2% (active) in assay [3] (at 50.0 µM); -1% in assay [4] (setting [7]); 97% (active) in assay [4] (setting [8]); 81.7% (active) in assay [4] (at 50.0 µM). Besides, the growth inhibition in assay [5] (setting [7]) was 12%; in assay [5] (setting [8]) it was 98% (active); in assay [5] (at 50.0 µM), 96.2% (active); in assay [6] (setting [7]), 6%; in assay [6] (setting [8]) it was 98% (active); in assay [6] (at 50.0 µM) it was 93.5% (active).

Take `CCOC(=O)c1ccc(-c2cccs2)n1C`: the growth inhibition in assay [1] (setting [7]) was -14%; in assay [1] (setting [8]) it was 6%; in assay [1] (at 50.0 µM), 65.9%; in assay [2] (setting [7]) it was -1%; in assay [2] (setting [8]), -6%; in assay [2] (at 50.0 µM), 43.8%. Further, the growth inhibition was -12% in assay [3] (setting [7]); -3% in assay [3] (setting [8]); 61.9% in assay [3] (at 50.0 µM); 28% in assay [4] (setting [7]); 0% in assay [4] (setting [8]); 23.4% in assay [4] (at 50.0 µM). Also, the growth inhibition in assay [5] (setting [7]) was -12%; in assay [5] (setting [8]), 1%; in assay [5] (at 50.0 µM), 67.8%; in assay [6] (setting [7]), -9%; in assay [6] (setting [8]) it was -1%; in assay [6] (at 50.0 µM) it was 43.2%.

As to `Clc1ccc(CNc2ccc(Br)cc2)cc1`, the growth inhibition in assay [1] (setting [7]) is 0%; in assay [1] (setting [8]) it was 82% (active); in assay [1] (at 50.0 µM), 94.5% (active); in assay [2] (setting [7]), 3%; in assay [2] (setting [8]), 93% (active); in assay [2] (at 50.0 µM), 85.5% (active). Also, the growth inhibition in assay [3] (setting [7]) was 4%; in assay [3] (setting [8]), 94% (active); in assay [3] (at 50.0 µM) it was 95.8% (active); in assay [4] (setting [7]), -9%; in assay [4] (setting [8]) it was 80% (active); in assay [4] (at 50.0 µM) it was 82.2% (active). In addition, the growth inhibition is 3% in assay [5] (setting [7]); 86% (active) in assay [5] (setting [8]); 85.2% (active) in assay [5] (at 50.0 µM); -1% in assay [6] (setting [7]); 91% (active) in assay [6] (setting [8]); 87.7% (active) in assay [6] (at 50.0 µM).

For `CSc1ccc(/C=C2/C[N+](C)(C)C/C(=C/c3ccc(SC)cc3)C2=O)cc1`, the growth inhibition in assay [1] (setting [7]) was 41%; in assay [1] (setting [8]), 41%; in assay [1] (at 50.0 µM) it was 90.6% (active); in assay [2] (setting [7]), 22%; in assay [2] (setting [8]), 22%; in assay [2] (at 50.0 µM), 90.7% (active). For the same molecule, the growth inhibition in assay [3] (setting [7]) is 34%; in assay [3] (setting [8]), 34%; in assay [3] (at 50.0 µM) it was 87.3% (active); in assay [4] (setting [7]), 20%; in assay [4] (setting [8]), 20%; in assay [4] (at 50.0 µM), 86.5% (active). Also, the growth inhibition in assay [5] (setting [7]) is 6%; in assay [5] (setting [8]), 6%; in assay [5] (at 50.0 µM), 90.2% (active); in assay [6] (setting [7]), 32%; in assay [6] (setting [8]), 32%; in assay [6] (at 50.0 µM), 86.7% (active).

As to `O=C(OCCCC(C(=O)c1ccccc1)=P(c1ccccc1)(c1ccccc1)c1ccccc1)c1ccccc1`, the growth inhibition was 35% in assay [1] (setting [7]); 99% (active) in assay [1] (setting [8]); 84.8% (active) in assay [1] (at 50.0 µM); 36% in assay [2] (setting [7]); 99% (active) in assay [2] (setting [8]); 36.8% in assay [2] (at 50.0 µM). Also, the growth inhibition in assay [3] (setting [7]) was 33%; in assay [3] (setting [8]), 99% (active); in assay [3] (at 50.0 µM) it was 61.5%; in assay [4] (setting [7]), 6%; in assay [4] (setting [8]), 98% (active); in assay [4] (at 50.0 µM), 9.75%. Moreover, the growth inhibition is 14% in assay [5] (setting [7]); 99% (active) in assay [5] (setting [8]); 23.4% in assay [5] (at 50.0 µM); 50% in assay [6] (setting [7]); 99% (active) in assay [6] (setting [8]); 54.8% in assay [6] (at 50.0 µM).

Take `C1=C(c2ccccc2)CCc2ccccc21`: the growth inhibition was 1% in assay [1] (setting [7]); 14% in assay [1] (setting [8]); 12.7% in assay [1] (at 50.0 µM); 5% in assay [2] (setting [7]); -1% in assay [2] (setting [8]); -11.5% in assay [2] (at 50.0 µM). In addition, the growth inhibition in assay [3] (setting [7]) was 5%; in assay [3] (setting [8]), 14%; in assay [3] (at 50.0 µM), -1.95%; in assay [4] (setting [7]), 0%; in assay [4] (setting [8]) it was -14%; in assay [4] (at 50.0 µM), 50.9%. Besides, the growth inhibition was -3% in assay [5] (setting [7]); 3% in assay [5] (setting [8]); 2.6% in assay [5] (at 50.0 µM); -4% in assay [6] (setting [7]); 3% in assay [6] (setting [8]); 1.5% in assay [6] (at 50.0 µM).

`CN(C)c1ccccc1CCCCCCc1ccccc1N(C)C`: the growth inhibition is 54% in assay [1] (setting [7]); 59% in assay [1] (setting [8]); 84% (active) in assay [1] (at 50.0 µM); 55% in assay [2] (setting [7]); 57% in assay [2] (setting [8]); 74.7% (active) in assay [2] (at 50.0 µM). The growth inhibition is 76% (active) in assay [3] (setting [7]); 72% (active) in assay [3] (setting [8]); 87.8% (active) in assay [3] (at 50.0 µM); 79% (active) in assay [4] (setting [7]); 82% (active) in assay [4] (setting [8]); 85.2% (active) in assay [4] (at 50.0 µM). Also, the growth inhibition is 67% in assay [5] (setting [7]); 50% in assay [5] (setting [8]); 80.5% (active) in assay [5] (at 50.0 µM); 38% in assay [6] (setting [7]); 43% in assay [6] (setting [8]); 76.3% (active) in assay [6] (at 50.0 µM).
